These results are taken from PubChem BioAssay (EPA / NIEHS).

Read-out in assay [1]: TIMP metallopeptidase inhibitor 2 (TIMP2), TIMP2 (gene 7077)
Kind of assay: BSK_KF3CT_TIMP2: BioMAP Diversity Plus: KF3CT Assay for TIMP metallopeptidase inhibitor 2 (TIMP2) Biomarker Activity (AID 2283071). The note with it: primary human keratinocytes with fibroblasts; actives raise or lower the signal. The method in brief:
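TIMP-2 measured by ELISA at 24 h in human keratinocyte/fibroblast primary co-cultures exposed to chemicals. Both increases and decreases were fitted against DMSO. Parallel cultures were stained with SRB for total protein as an overt-cytotoxicity check.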

Read-out in assay [2]: Transforming growth factor beta 1 (TGFb1), TGFB1 (gene 7040)
Kind of assay: BSK_KF3CT_TGFb1: BioMAP Diversity Plus: KF3CT Assay for Transforming growth factor beta 1 (TGFb1) Biomarker Activity (AID 2283072). As to conditions: primary human keratinocytes with fibroblasts; actives raise or lower the signal. In a few lines:
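ELISA quantifies TGF-b1 at 24 h post-dose in a primary human skin co-culture of keratinocytes and fibroblasts, with gain or loss judged against DMSO. Parallel SRB total-protein staining flags overt cytotoxicity.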

Read-out in assay [3]: C-C motif chemokine 2 (Homo sapiens) (UniProt P13500)
Description: BSK_KF3CT_MCP1: BioMAP Diversity Plus: KF3CT Assay for Monocyte Chemoattractant Protein 1 (MCP1/CCL2) Biomarker Activity (AID 2283073). The note with it: primary human keratinocytes with fibroblasts; actives raise or lower the signal. The method in brief: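 Human keratinocyte plus foreskin fibroblast primary co-culture exposed to chemical for 24 h. MCP-1 levels measured by ELISA. Bidirectional curve fitting relative to DMSO negative control as baseline.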

Read-out in assay [4]: Matrix Metallopeptidase 9 (MMP9), MMP9 (gene 4318)
Description: BSK_KF3CT_MMP9: BioMAP Diversity Plus: KF3CT Assay for Matrix Metallopeptidase 9 (MMP9) Biomarker Activity (AID 2283074). As to conditions: primary human keratinocytes with fibroblasts; actives raise or lower the signal. In a few lines: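 ELISA read-out of MMP-9 at 24 h post-dosing in a co-culture of human skin keratinocytes and foreskin fibroblasts. Gain or loss of signal was fitted in both directions against DMSO.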

Read-out in assay [5]: urokinase plasminogen activator (uPA), PLAU (gene 5328)
Description: BSK_KF3CT_uPA: BioMAP Diversity Plus: KF3CT Assay for urokinase plasminogen activator (uPA) Biomarker Activity (AID 2283075). The note with it: primary human keratinocytes with fibroblasts; actives raise or lower the signal. The method in brief:
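Skin co-culture (keratinocytes + foreskin fibroblasts), human primary; 24 h post-dose; uPA by ELISA; gain/loss fit vs DMSO baseline.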

Read-out in a further assay: CD40, CD40 (gene 958)
Description: BSK_LPS_CD40: BioMAP Diversity Plus: LPS Assay for CD40 Biomarker Activity (AID 2283076). The note with it: primary human HUVEC with PBMC; actives raise or lower the signal. The method in brief: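 Primary human umbilical vein endothelial cells co-cultured with peripheral blood mononuclear cells, LPS-stimulated, were dosed with chemical and read 24 h later. CD40 levels were measured by ELISA and fitted bidirectionally against DMSO as negative control and baseline.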

Read-out in assay [6]: E-selectin (Homo sapiens) (UniProt P16581)
Description: BSK_LPS_Eselectin: BioMAP Diversity Plus: LPS Assay for Eselectin Biomarker Activity (AID 2283077). As to conditions: primary human HUVEC with PBMC; actives raise or lower the signal. In a few lines: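 Human umbilical vein endothelial cells co-cultured with peripheral blood mononuclear cells under LPS stimulation; E-selectin measured by ELISA 24 h after chemical dosing. Activity fitted bidirectionally against DMSO as negative control and baseline.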

Read-out in assay [7]: Interleukin-8 (IL8), CXCL8 (gene 3576)
Kind of assay: BSK_LPS_IL8: BioMAP Diversity Plus: LPS Assay for Interleukin-8 (IL8) Biomarker Activity (AID 2283078). The note with it: primary human HUVEC with PBMC; actives raise or lower the signal. In a few lines:
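Human umbilical vein endothelial cells co-cultured with PBMC were stimulated with LPS; IL-8 levels were measured by ELISA 24 h after chemical dosing. Activity was fitted bidirectionally against DMSO as negative control and baseline.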

A short description of assay [8]: BSK_LPS_SRB: Viability Assessment in the BioMAP Diversity Plus: LPS Assay (AID 2283079).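 Also: total protein by sulforhodamine B absorbance as a cytotoxicity measure; measured one day after compound addition.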 The note with it: primary human HUVEC with PBMC. The method in brief: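 Human umbilical vein endothelial cells co-cultured with PBMC (LPS system) were dosed for 24 h. Total protein was stained with 0.1% sulforhodamine B after 10% TCA fixation, read at 560 nm, and fitted bidirectionally against DMSO baseline.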

Read-out in assay [9]: Interleukin-1 alpha (IL1a), IL1A (gene 3552)
Description: BSK_LPS_IL1a: BioMAP Diversity Plus: LPS Assay for Interleukin-1 alpha (IL1a) Biomarker Activity (AID 2283080). The note with it: primary human HUVEC with PBMC; actives raise or lower the signal. In a few lines:
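Human umbilical vein endothelial cells co-cultured with peripheral blood mononuclear cells were LPS-stimulated and exposed to test chemicals for 24 h. IL-1 alpha was quantified by ELISA, with bidirectional curve fitting against DMSO as the negative control and baseline.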

Read-out in assay [10]: Monocyte Chemoattractant Protein-1 (MCP1), CCL2 (gene 6347)
Kind of assay: BSK_LPS_MCP1: BioMAP Diversity Plus: LPS Assay for Monocyte Chemoattractant Protein-1 (MCP1) Biomarker Activity (AID 2283081). As to conditions: primary human HUVEC with PBMC; actives raise or lower the signal. In a few lines:
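HUVEC plus PBMC co-culture (human primary cells, LPS system) exposed to test chemical for 24 h; MCP-1 measured by ELISA. Bidirectional curve fitting against DMSO baseline; parallel SRB total-protein staining flags overt cytotoxicity.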

Assay [11] can be described thus: BSK_LPS_PGE2: BioMAP Diversity Plus: LPS Assay for Prostaglandin E2 (PGE2) Biomarker Activity (AID 2283082). The note with it: primary human HUVEC with PBMC; actives raise or lower the signal. The method in brief: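 PGE2 release measured by ELISA in an LPS-activated co-culture of human umbilical vein endothelial cells and peripheral blood mononuclear cells, read at 24 h post-dosing. DMSO served as baseline for bidirectional curve fitting.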

Read-out in assay [12]: Macrophage colony-stimulating factor (MCSF), CSF1 (gene 1435)
Kind of assay: BSK_LPS_MCSF: BioMAP Diversity Plus: LPS Assay for Macrophage colony-stimulating factor (MCSF) Biomarker Activity (AID 2283083). As to conditions: primary human HUVEC with PBMC; actives raise or lower the signal. In a few lines: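 Human umbilical vein endothelial cells co-cultured with peripheral blood mononuclear cells were exposed to compound for 24 h. M-CSF levels were measured by ELISA, and bidirectional curve fitting used DMSO as the negative control and baseline.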

Read-out in assay [13]: Tissue Factor, F3 (gene 2152)
Kind of assay: BSK_LPS_TissueFactor: BioMAP Diversity Plus: LPS Assay for Tissue Factor Biomarker Activity (AID 2283084). The note with it: primary human HUVEC with PBMC; actives raise or lower the signal. The method in brief:
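Human umbilical vein endothelial cells co-cultured with peripheral blood mononuclear cells were dosed and stimulated with LPS. Cell-surface CD142 was quantified by ELISA at 24 h. Activity was fitted bidirectionally against DMSO baseline.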

Read-out in assay [14]: Tumor necrosis factor (Homo sapiens) (UniProt P01375)
Description: BSK_LPS_TNFa: BioMAP Diversity Plus: LPS Assay for Tumour Necrosis Factor alpha (TNFa) Biomarker Activity (AID 2283085). The note with it: primary human HUVEC with PBMC; actives raise or lower the signal. In a few lines:
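TNFa was quantified by ELISA in LPS-activated co-cultures of human endothelial cells and PBMC, 24 h post-dosing. Both increases and decreases versus DMSO were fitted.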

Read-out in assay [15]: Vascular cell adhesion molecule 1 (VCAM1), VCAM1 (gene 7412)
Description: BSK_LPS_VCAM1: BioMAP Diversity Plus: LPS Assay for Vascular cell adhesion molecule 1 (VCAM1) Biomarker Activity (AID 2283086). The note with it: primary human HUVEC with PBMC; actives raise or lower the signal. In a few lines: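 VCAM-1 quantified by ELISA in an LPS-activated co-culture of human endothelial cells and peripheral blood mononuclear cells, read 24 h post-treatment. Fitted in both directions versus DMSO; parallel SRB staining flags overt cytotoxicity.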

Read-out in a further assay: CD38, CD38 (gene 952)
Description: BSK_SAg_CD38: BioMAP Diversity Plus: SAg Assay for CD38 Biomarker Activity (AID 2283087). The note with it: primary human HUVEC with PBMC; actives raise or lower the signal. The method in brief:
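CD38 quantified by ELISA (fluorescence) in a superantigen-activated endothelial cell–PBMC co-culture at 24 h post-dose. Activity fitted in both directions relative to DMSO; parallel SRB and Alamar Blue cytotoxicity read-outs.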

Read-out in assay [16]: Monocyte Chemoattractant Protein-1 (MCP1), CCL2 (gene 6347)
Description: BSK_SAg_MCP1: BioMAP Diversity Plus: SAg Assay for Monocyte Chemoattractant Protein-1 (MCP1) Biomarker Activity (AID 2283090). The note with it: primary human HUVEC with PBMC; actives raise or lower the signal. In a few lines:
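Values derive from bidirectional fitting of ELISA-measured MCP1 against DMSO controls. Readings were taken 24 h after dosing human vascular endothelial cells co-cultured with peripheral blood mononuclear cells under superantigen stimulation.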

Read-out in a further assay: CD69, CD69 (gene 969)
Description: BSK_SAg_CD69: BioMAP Diversity Plus: SAg Assay for CD69 Biomarker Activity (AID 2283089). As to conditions: primary human HUVEC with PBMC; actives raise or lower the signal. In a few lines:
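Primary human vascular co-culture (umbilical vein endothelium with peripheral blood mononuclear cells) exposed to test chemical for 24 h. CD69 levels quantified by fluorescence ELISA; DMSO served as negative control for bidirectional fitting.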

Active and inactive are the calls of the source. The calls were made as follows: active = hit-call score of the fitted dose curve at least 0.9, where 1 is the maximum; inactive = score below 0.9.

Tumor necrosis factor (Homo sapiens), sequence (P01375 whole entry, looked up): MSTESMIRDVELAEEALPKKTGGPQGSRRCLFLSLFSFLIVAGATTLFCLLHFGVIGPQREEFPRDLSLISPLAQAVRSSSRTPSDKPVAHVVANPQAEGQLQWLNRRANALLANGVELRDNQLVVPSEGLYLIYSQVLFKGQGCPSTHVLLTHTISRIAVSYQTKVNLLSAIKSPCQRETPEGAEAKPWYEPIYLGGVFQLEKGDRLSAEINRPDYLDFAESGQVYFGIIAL
E-selectin (Homo sapiens), sequence (P16581 whole entry, looked up): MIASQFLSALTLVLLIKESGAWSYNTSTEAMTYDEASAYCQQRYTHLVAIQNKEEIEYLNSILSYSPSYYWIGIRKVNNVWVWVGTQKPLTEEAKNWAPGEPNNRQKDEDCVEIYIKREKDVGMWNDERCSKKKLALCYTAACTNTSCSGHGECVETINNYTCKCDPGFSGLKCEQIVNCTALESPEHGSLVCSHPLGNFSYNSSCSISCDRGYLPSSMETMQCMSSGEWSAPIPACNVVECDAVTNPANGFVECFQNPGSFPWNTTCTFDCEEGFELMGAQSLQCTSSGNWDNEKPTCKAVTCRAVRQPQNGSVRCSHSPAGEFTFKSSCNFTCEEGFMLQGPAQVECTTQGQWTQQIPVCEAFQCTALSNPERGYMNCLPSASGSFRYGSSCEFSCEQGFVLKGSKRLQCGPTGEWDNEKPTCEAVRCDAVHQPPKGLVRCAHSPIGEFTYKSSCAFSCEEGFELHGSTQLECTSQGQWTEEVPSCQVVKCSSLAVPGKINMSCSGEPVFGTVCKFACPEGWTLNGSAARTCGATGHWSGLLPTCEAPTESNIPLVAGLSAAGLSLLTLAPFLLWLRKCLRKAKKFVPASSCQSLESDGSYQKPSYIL

Consider `FC(F)C(F)(F)OCC(Cn1cncn1)c1ccc(Cl)cc1Cl` (centres undefined), for which the outcome in assay [1], in assay [2], in [3], in [4], in assay [5] and in assay [6] was inactive. Moreover, the result in assay [7], in assay [9], in assay [10], in assay [13], in assay [14] and in assay [16] was inactive. For the same molecule, the AC50 in the assay with CD40, CD40 (gene 958) is 17.1 µM (active); in [8], 20 µM (active); in assay [11], 2.52 µM (active); in assay [12] it was 30.7 µM (active); in assay [15] it was 32.8 µM (active); with CD38, CD38 (gene 952), 20 µM (active).

Take `CCCCOC(=O)c1ccccc1C(=O)O`: the outcome in assay [1], in assay [2], in [3], in assay [4], in assay [5] and in [6] was inactive. Further, the outcome in [7], in assay [8], in assay [9], in assay [10], in assay [11] and in [12] was inactive. In addition, the outcome in assay [13] was “inactive”; in [14] it was “inactive”; in assay [15], “inactive”; with CD38, CD38 (gene 952), “inactive”; in the assay with CD69, CD69 (gene 969) it was “inactive”; in assay [16], “inactive”.

Consider `C[N+]1(C)CCCCC1`, for which the outcome in assay [1], in assay [2], in assay [3], in assay [4], in [5] and in assay [6] was inactive. For the same molecule, the outcome in assay [7], in assay [8], in assay [9], in assay [10], in assay [11] and in [12] was inactive. Moreover, the outcome was “inactive” in assay [13]; “inactive” in assay [14]; “inactive” in assay [15]; “inactive” with CD38, CD38 (gene 952); “inactive” with CD69, CD69 (gene 969); “inactive” in [16].
